WT yeast gro inh: growth inhibition of WT yeast, mitochondrial fusion screen; mitochondrial fusion phenotypic screen, WT strain; inhibition, % at 10 µM; 190,000 compounds, 2.1% hits; AID 1362; in the data active means inhibition above about 58%; tested in S. cerevisiae
CHOP inhibitor: inhibitors of CHOP induction in ER stress response; CHO-K1 CHOP-promoter luciferase, tunicamycin-induced, 15-18 h; inhibition, % at 10 µM; 220,000 compounds, 3.8% hits;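 active means compounds that reduced the stress-induced luciferase reporter signal by more than about 70% of percent inhibition, limit read from the data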
Arbovirus anti: antivirals against arbovirus infection; AID 1251; arbovirus infection cell-based antiviral screen; inhibition, % at 10 µM; 200,000 compounds, 0.37% hits; in the data active means inhibition above about 30%
L major viab: reduces viability of Leishmania major promastigotes | resazurin fluorescence viability | inhibition, % at 10 µM | 200,000 compounds, 9% hits; in the data active means inhibition above about 50%;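 further: promastigotes grown with compound for 44 hours at 28 °C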
Each line names hits and unclear results; the compound was inactive in the other large screens. Sampled rows, rich in hits. Any-hit rate of the full collection: about 12%.

CCOC(=O)c1ccc(Oc2c(C)oc3cc(OS(C)(=O)=O)ccc3c2=O)cc1	L major viab 52.9
COc1cccc(-c2nc(NC(C)C)c3ccccc3n2)c1O	L major viab 56.4
CCn1c(O)c(/C=C2\C=Nc3ccccc32)sc1=Nc1ccccc1	CHOP inhibitor 78.7
CNC(=O)CN(C)S(=O)(=O)c1ccc(F)cc1	none
COCCN(CCOC)S(=O)(=O)c1ccc(C(=O)Nc2sc3c(c2C(N)=O)CCCCC3)cc1	CHOP inhibitor 82.3
O=C(CP(=O)(c1ccccc1)c1ccccc1)N/N=C/c1cc(Br)cc(Br)c1O	none
COc1ccc(/C=N\NC(=O)CC(=O)Nc2cccc(Cl)c2)cc1OC	none
CNS(=O)(=O)c1cccc(C(=O)OCC(=O)Nc2ccc(OC)cc2[N+](=O)[O-])c1	none
Cc1ccc(C)c(N2CCN(c3nc4ccccc4c(=O)n3Cc3ccccc3)CC2)c1	none
Cc1ccccc1/C=C\c1nc2ccccc2c(=O)n1Cc1ccccc1	L major viab 99
Oc1[nH]c2ccc(Br)cc2c1N=Nc1ccc(C(F)(F)F)cn1	none
COc1ccc(C(=O)N2CCN(c3nc4cc(C)ccc4cc3C#N)CC2)c(OC)c1	L major viab 63.4
Cc1ccc(/C(N)=N/OC(=O)COc2ccccc2Cl)cc1	CHOP inhibitor 70
COC(=O)CC1C(=O)NCCN1Cc1cn(-c2ccc(C)cc2)nc1-c1cccc(C)c1 (configuration not stated)	none
CC(=O)Nc1ccc(NC(=O)c2ccc(Cn3cc(Cl)cn3)cc2)cc1	CHOP inhibitor 92
O=C(CCc1nc2ccccc2c(=O)[nH]1)OCc1cccc(C(F)(F)F)c1	L major viab 63
O=[N+]([O-])c1ccc(Cl)cc1CNc1ccc(F)c(F)c1	none
CC(=O)c1ccc(N2CCN(C(=O)Nc3ccc(F)cc3)CC2)cc1	none
O=C(/C=C/Nc1ccc([N+](=O)[O-])cc1Br)c1cccc2ccccc12	L major viab 75
COc1ccc(-c2nc3cc(NC(=O)Cc4ccc(OC)c(OC)c4)ccc3o2)cc1	none (no result: CHOP inhibitor)
CCOc1ccc(N(CC(=O)Nc2ccccc2C(=O)N2CCOCC2)S(=O)(=O)c2ccc(F)cc2)cc1	none
Cn1c(SCC(=O)N2CCOCC2)nc(O)cc1=O	none
COC(=O)c1c(NC(=O)COc2ncnc3ccccc23)sc(C)c1C	none
Cc1ccc(OCCCN2CCOCC2)c([N+](=O)[O-])c1	L major viab 89
Cc1cc(C)c[n+](C(C)C(=O)c2ccc(-c3ccccc3)cc2)c1 (configuration not stated)	L major viab 67
COc1ccc([N+](=O)[O-])cc1COc1cc(C)cc2oc(=O)cc(-c3ccccc3)c12	L major viab 99
CCSc1nnc(NC(=O)c2cccc(OCc3c(C)noc3C)c2)s1	none
O=C(NCCN1CCOCC1)c1ccc2c(c1)N(Cc1c(F)cccc1Cl)C(=O)c1ccccc1S2	L major viab 100
O=C1N(CCCCN2C(=O)C3(OCCO3)c3ccccc32)c2ccccc2C12OCCO2	L major viab 59
COc1cc2ncnc(Nc3cccc(Cl)c3)c2cc1OC	none (no result: L major viab)
CC(=O)NC(=S)NNC(=O)COc1ccc(Br)cc1	L major viab 87
CCN(CC)S(=O)(=O)c1ccc(NN=C2CCN(C)CC2)c([N+](=O)[O-])c1	L major viab 81
COc1cc2c(cc1OC)C(C1C(=O)CC(C)(C)CC1=O)N(C(=O)CCl)CC2 (configuration not stated)	none
CCOc1ccc(Br)cc1CN(CC)CC	none (no result: WT yeast gro inh, Arbovirus anti, L major viab)
Cc1ccccc1Nc1cc(C)c2c(O)cccc2n1	WT yeast gro inh 58, L major viab 75
COCCn1nnnc1C(c1cccs1)N1CCN(c2cc(C)ccc2C)CC1 (configuration not stated)	none
O=C1c2cccc3cccc(c23)C(=O)N1c1nccs1	none
O=S(=O)(NCCC(c1ccc(F)cc1)c1ccco1)c1ccccc1 (configuration not stated)	WT yeast gro inh 60
Cc1cc(C(=O)CSc2nc3ccccc3c(=O)n2C)c(C)n1Cc1ccc2c(c1)OCO2	CHOP inhibitor 79
O=C(CSc1ncn[nH]1)Nc1ccccc1-c1ccccc1	none
N#Cc1cc([N+](=O)[O-])cnc1Nc1ccccc1	none
CCOc1ccc(OCc2cccc(C(=O)N3CCOCC3)c2)cc1	CHOP inhibitor 86
COc1ccc(N2CCN(c3oc(COc4ccccc4)nc3C#N)CC2)cc1	none
Cc1ccc(S(=O)(=O)NCCCN2CCOCC2)cc1C	L major viab 88.5
FC(F)(F)c1ccc(CSc2nccn2-c2ccccc2)cc1	WT yeast gro inh 63
O=C(O)/C=C1\NC(=O)c2ccccc21	none
O=C(O)c1cnn(-c2ccccc2)c1-n1cccc1	none
C=C(C)Cn1c(C)cc(C)c(S(=O)(=O)c2cccc(C)c2)c1=O	L major viab 96
Cc1ccc(Cn2c(O)c(N=NC(=S)Nc3ccccc3F)c3cc(S(=O)(=O)N4CCOCC4)ccc32)cc1	none
CCOC(=O)c1ccc(NC(=S)N(CCCN2CCCCCC2)Cc2ccco2)cc1	L major viab 100
Cc1ccc(N(CC(=O)NCc2ccc3c(c2)OCO3)S(=O)(=O)c2c(C)noc2C)cc1	L major viab 58.6
CC(C)c1ccccc1NC(=O)CNC(C)c1ccc(F)cc1 (configuration not stated)	none
CCOC(=O)c1sc(NC(=O)CSc2nccc(C)n2)c(C#N)c1C	none
Cc1nnc(SCC(=O)NC2CCCCC2)n(N)c1=O	none
CCS(=O)(=O)N1Cc2ccccc2CC1C(=O)OCC(=O)Nc1ccc(C)cc1 (configuration not stated)	none
COc1cc(C2c3c(oc4ccccc4c3=O)C(=O)N2c2nccs2)ccc1O (configuration not stated)	none (no result: WT yeast gro inh, Arbovirus anti, L major viab)
Cc1cccc(C2(c3cccc(C)c3)CC2C(=O)NCC2CCCO2)c1 (configuration not stated)	none
CN1/C(=C\C(=O)COC(=O)Cn2nnc(-c3ccccc3)n2)C(C)(C)c2ccccc21	L major viab 90.1
CC1CC(=O)C(C2c3ccccc3CCN2C(=O)CCl)C(=O)C1 (configuration not stated)	L major viab 51
O=C(Nc1cccc(Cl)c1)c1ccc(Cn2cc(Cl)cn2)cc1	none
CCN(CCCc1ccccc1)CCCc1ccccc1	L major viab 95
CN(C)c1nc(C=C(C#N)C#N)c(Cl)n1-c1ccc(F)cc1	CHOP inhibitor 96
O=C(Nc1ccc2c(c1)N(Cc1ccccc1)C(=O)c1ccccc1S2)NC1CC1	L major viab 92
Cc1ccc(Cc2nc(-c3ccccn3)no2)cc1	none
O=C(O)C1CCC(=O)N1C(=O)OCc1ccccc1 (configuration not stated)	none (no result: WT yeast gro inh, Arbovirus anti, L major viab)
